High-throughput results from PubChem.
Only some compounds are listed: those with a hit (about 3.5% of all), similar ones and a draw of the others.
Bead autofluor = counter-screen for toxin protease inhibitors: compound fluorescence | compound autofluorescence counterscreen, microsphere flow cytometry; active compounds read high | fluorescence intensity (no concentration beside the values) | hit rate 3.1% among 360,000; in the data active = fluorescence intensity above about 16000; inconclusive = no clear call, values can overlap the other calls
BoNT F protease = BoNT/F light chain protease inhibitors, primary screen, biochemical, flow cytometry, MLPCN library. AID 588497, 2011. hit rate 0.22% among 360,000. Multiplex microsphere protease cleavage assay. inhibition, % at 10 µM. Botulinum neurotoxin type F light chain protease (Clostridium botulinum); in the data active = inhibition above about 35%, passing the limit was not always enough; inconclusive = no clear call, values can overlap the other calls; also: plate controls were buffer without enzyme for full effect and enzyme alone for no effect
Anthrax LF inh2 = Bacillus anthracis LF protease inhibitors, primary screen, biochemical, multiplex microsphere, MLPCN library | hit rate 0.12% among 360,000 | Lethal factor (Bacillus anthracis), P15917 | multiplex microsphere protease cleavage assay | inhibition, % at 10 µM | AID 588501, 2011; also: plate controls were buffer without enzyme for full effect and enzyme alone for no effect
Target sequence (P15917 whole entry, looked up): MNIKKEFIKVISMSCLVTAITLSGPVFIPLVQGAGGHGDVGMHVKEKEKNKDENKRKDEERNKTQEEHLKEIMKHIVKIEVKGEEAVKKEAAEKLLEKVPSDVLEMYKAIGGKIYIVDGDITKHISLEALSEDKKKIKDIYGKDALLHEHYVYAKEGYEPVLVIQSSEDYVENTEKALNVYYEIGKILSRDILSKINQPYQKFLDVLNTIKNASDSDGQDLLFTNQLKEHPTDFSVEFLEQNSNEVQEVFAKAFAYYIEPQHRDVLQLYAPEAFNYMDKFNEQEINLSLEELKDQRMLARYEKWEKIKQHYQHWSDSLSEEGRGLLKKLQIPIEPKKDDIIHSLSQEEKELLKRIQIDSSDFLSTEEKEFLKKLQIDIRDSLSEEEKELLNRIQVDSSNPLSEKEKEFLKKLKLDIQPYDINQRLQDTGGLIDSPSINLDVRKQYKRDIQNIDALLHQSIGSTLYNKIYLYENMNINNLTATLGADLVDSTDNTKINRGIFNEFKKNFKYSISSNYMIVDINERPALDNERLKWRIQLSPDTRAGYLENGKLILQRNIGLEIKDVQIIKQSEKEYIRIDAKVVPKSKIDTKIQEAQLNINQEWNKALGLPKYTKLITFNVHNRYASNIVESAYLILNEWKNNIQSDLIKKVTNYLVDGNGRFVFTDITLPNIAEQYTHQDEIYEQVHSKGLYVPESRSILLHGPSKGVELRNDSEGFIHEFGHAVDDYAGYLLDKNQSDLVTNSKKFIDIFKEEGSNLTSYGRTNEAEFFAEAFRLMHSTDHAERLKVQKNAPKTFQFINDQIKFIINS
BoNT A protease = BoNT/A light chain protease inhibitors, primary screen, biochemical, flow cytometry, MLPCN library; Botulinum neurotoxin type A light chain protease (Clostridium botulinum A str. ATCC 3502); multiplex microsphere protease substrate cleavage; inhibition, % at 10 µM; hit rate 0.17% among 360,000; AID 588499, 2011; also: plate controls were buffer without enzyme for full effect and enzyme alone for no effect
BJeLR viability = MLPCN primary cell-based screen for lethality selective to Ras in HRASV12 cells; BJeLR (HRASV12) viability, CellTiter-Glo ATP luminescence, 48 h; inhibition, % (no concentration beside the values); hit rate 0.17% among 300,000; in the data active = inhibition above about 50%; inconclusive = no clear call, values can overlap the other calls
The depositor's hits bear a star; ? = inconclusive; . = no result given. Rule as the data show it, unless noted: active = inhibition above about 30%; inconclusive = no clear call, values can overlap the other calls; inactive = below that.

SMILES	Bead autofluor	BoNT F protease	Anthrax LF inh2	BoNT A protease	BJeLR viability
CC1CCCCN1C(=O)CSc1nnc(-c2cccnc2)n1C1CCCCC1 (stereo unspecified)	7942	-1.1	1.0	0.6	2.5
CC(=O)c1c(C)[nH]c(C(=O)OCC(=O)c2c[nH]c3ccccc23)c1C	3536	-7.2	6.7	0.2	.
CC1Cc2ccccc2N1C(=O)c1cnc2ccccn2c1=O (stereo unspecified)	23725*	-4.6	-2.2	-1.5	7.1
O=C(Nc1ccon1)C(Sc1ccccc1)c1ccccc1 (stereo unspecified)	23273*	0.7	-3.2	?	-7.2
CC(=O)c1cccc(NC(=O)Nc2ccc(C(=O)N3CCCC3)cc2)c1	22040*	1.6	-1.0	0.3	7.7
CC(C)N(C(=O)Cn1c(SCC(=O)Nc2nccs2)nc2ccccc21)C(C)C	9243	-1.8	9.6	0.3	-2.8
COc1ccc(CCC(=O)Nc2c(-c3ccc(N(C)C)cc3)[nH][nH]c2=O)cc1	4564	-0.8	0.5	-1.4	.
Cc1ccc(Nc2nnc(SCC(=O)Nc3ccc(S(=O)(=O)N4CCOCC4)cc3)s2)cc1	22187*	-3.3	-2.7	-0.8	-7.7
Cc1ccccc1-c1cc2nc(C)c(C)c(=O)n2[nH]1	4097	22.8	-9.5	0.6	10.2
Cn1c(-c2ccc3c(c2)OCO3)cnc1NC(=O)CCC(=O)NCCc1ccccc1	22472*	0.1	-2.0	1.1	8.5
COc1ccc(S(=O)(=O)N2CCCCC2)cc1NC(=O)c1ccc(Cl)nc1	3689	-2.7	3.6	0.3	.
O=S(=O)(Nc1ccc2c(c1)OCO2)c1ccccc1	23731*	-7.7	-1.8	?	-4.5
Cc1cccc(NC(=O)CSc2nnc(Cn3nnc(-c4ccccc4)n3)n2-c2ccccc2)c1	23099*	-1.3	-2.6	-0.6	-9.9
O=C(Cn1c(=S)[nH]c2ccccc2c1=O)NCCc1ccccc1	3798	0.4	-3.3	-0.5	-1.9
O=C(Nc1ccnc(-c2cccnc2)n1)c1cccc(Cl)c1Cl	22659*	-1.2	-5.2	-1.1	11.4
COc1cccc(C2=NO[C@@H]3C(=O)N(c4ccc5c(c4)OCCO5)C(=O)[C@H]23)c1OC	20829*	6.1	-0.4	4.0	0.2
COc1cc(/C=N/Nc2nn3cnnc3c3ccccc23)ccc1O	21210*	-3.2	-3.3	?	14.5
CC(=O)NC(C)C(=O)OCC(=O)c1ccc(-c2ccccc2)cc1 (stereo unspecified)	3999	-9.7	-1.5	0.0	-20.5
Cc1ccc(S(=O)(=O)NC(C)CCc2ccccc2)cc1 (stereo unspecified)	4364	-0.8	-0.6	1.1	-9.6
CC(C)CSc1ncc(-c2cccc(C(F)(F)F)c2)cn1	19690*	0.4	1.7	?	3.4
CCN(CC)C(=O)Cn1cc(SCC(=O)NC2CCCCC2)c2ccccc21	3574	-2.9	-3.6	0.1	.
CC1C/C(=C/c2ccncc2)C(=O)/C(=C/c2ccncc2)C1 (stereo unspecified)	4502	0.3	-2.4	-0.3	54.1*
O=C1CC(N2CCOCC2)C(=O)N1Cc1ccc(N2CCCC2=O)cc1 (stereo unspecified)	5105	-0.6	-6.3	-0.5	-0.9
Cc1ccc(S(=O)(=O)N(C)C[C@@H]2OCc3cnnn3CCCC(=O)N([C@@H](C)CO)C[C@H]2C)cc1	2937	-3.0	-2.6	-0.3	.
CCNc1nc(-c2sc(NC(=O)C(C)(C)C)nc2C)c(-n2cc(-c3ccccc3)nn2)s1	4685	-14.1	-4.2	-0.7	.
SMILES	Bead autofluor	BoNT F protease	Anthrax LF inh2	BoNT A protease	BJeLR viability
O=C(c1ccco1)N1N=C(c2ccccc2O)CC1c1cccs1 (stereo unspecified)	3654	-7.3	-5.4	-0.5	.
COc1nc(N)c(S(=O)(=O)c2ccccc2)cc1C#N	22871*	1.1	-0.2	?	5.8
COc1ccc(OC)c(NC(=O)COc2cc(O)c3c(c2)OC(C)(C)CC3=O)c1	4157	-8.4	-14.5	-0.6	.
CC(C)(C)NC(=O)CSc1nsc(SCC(=O)NC(C)(C)C)c1C#N	17119*	0.3	-3.0	-2.1	-12.1
CC(=NCCN1CCCCC1)c1c(O)[nH]c(=O)[nH]c1=O	16267*	-1.0	-1.0	-0.8	0.1
COc1ccc(C(=O)N2CCN(CC(=O)N3CCOCC3)CC2)cc1	5992	-2.0	5.2	-0.3	-2.6
Cc1cc(NC(=O)c2c([N+](=O)[O-])c(C)nn2C)no1	4859	-19.3	2.5	-0.6	-3.0
C#CCn1c(S(=O)(=O)Cc2ccccc2Cl)nc(-c2ccccc2)c1-c1ccccc1	11876	-14.0	-4.1	-1.4	4.2
O=C(CNS(=O)(=O)c1ccccc1)NCc1ccco1	5629	-0.9	4.3	0.8	-0.5
CC(=NCCCn1ccnc1)c1c(O)n(Cc2ccccc2)c(=O)[nH]c1=O	20727*	2.6	-12.6	4.2	6.5
O=C(Nc1ccccc1C(F)(F)F)N1CCN(c2ccc3nncn3n2)CC1	20519*	-3.7	-3.9	-1.9	7.6
COc1ccc(C2CC(=O)CC(=O)C2n2cncn2)cc1 (stereo unspecified)	21795*	2.7	-1.6	1.1	0.7
CC(C)C(=O)Nc1nnc(CSCc2ccccc2F)s1	8542	-1.6	-1.2	-0.7	-11.9
COc1ccccc1C(=O)Nc1ccc2oc(-c3ccc(F)cc3)nc2c1	17405*	-1.1	-0.2	-1.9	7.0
COc1ccc(S(=O)(=O)Nc2cc(C)on2)cc1	3833	-5.1	-5.0	-3.9	-0.1
COc1ccc(-c2nc(CSCC(=O)NCCCN3CCCC3=O)c(C)o2)cc1	4813	10.8	1.2	0.8	5.0
CC1=C(C#N)C(c2cccnc2)C2=C(CC(c3ccc(Cl)cc3)CC2=O)N1 (stereo unspecified)	5863	3.9	4.8	0.8	2.6
O=C(Nc1ccc(F)cc1)N1CCN(c2nc3ccccc3s2)CC1	3169	-8.2	-7.6	-0.1	6.7
COc1cccc(OCCn2ccnc2)c1	23533*	-0.4	-3.0	0.3	2.8
CC(=O)Nc1ccc(-c2ccnc3c2CC(C(=O)NCc2ccco2)O3)cc1 (stereo unspecified)	3860	-2.6	-2.2	-0.3	.
c1ccc(Cc2nnc3sc(-c4cccnc4)nn23)cc1	16689*	-4.7	-5.8	-1.4	4.6
O=C(Nc1cccc(Cn2cccn2)c1)c1cc2c(s1)CCCC2	16682*	-3.3	-7.8	-3.0	1.4
CCCCCCCCCCOC(=O)CCN1CC1	4248	-3.6	1.1	-0.4	.
Cc1ccccc1OCCN1CCCC1	4358	?	0.1	-1.3	-1.6
CN(C)S(=O)(=O)N(CC(=O)N(Cc1ccccc1)Cc1ccccc1)c1ccccc1	22498*	0.5	1.2	0.0	-4.5
C/C(=N/NS(=O)(=O)c1ccc(Cl)cc1)c1cccc(NC(=O)c2ccc(Cl)cc2Cl)c1	5001	-15.6	0.3	-0.6	3.6
